Screens from PubChem BioAssay.
PAFAH1B3 inh = inhibitors of human PAFAH1B3; recombinant PAFAH1B3, FP-rhodamine probe, fluorescence polarization; inhibition, % at 3.39 µM; 340,000 compounds, 0.28% hits;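 active = inhibition above the screen-wide average of all tested compounds plus 3 SD, cut at about 25% in these data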
Target sequence (Q15102 whole entry, looked up): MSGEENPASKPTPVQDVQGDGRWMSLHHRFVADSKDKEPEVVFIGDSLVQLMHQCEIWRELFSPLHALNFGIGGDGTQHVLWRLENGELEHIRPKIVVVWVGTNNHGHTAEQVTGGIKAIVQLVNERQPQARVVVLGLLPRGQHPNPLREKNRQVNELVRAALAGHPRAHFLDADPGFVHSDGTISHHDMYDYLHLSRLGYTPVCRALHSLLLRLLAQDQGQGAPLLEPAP
PAFAH2 FP inh = inhibitors of human PAFAH2. inhibition, % at 3.39 µM. recombinant PAFAH2, FP-rhodamine activity probe, fluorescence polarization. AID 492956. 340,000 compounds, 0.99% hits;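 active = inhibition above the mean over all tested compounds plus 3 SD, cut at about 30% in these data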;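 also: inhibitors block probe labeling of enzyme so polarization drops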
Rin1 Abl inh = human Rin1-Abl interaction inhibition. TR-FRET Rin1/Abl binding, biochemical. inhibition, % at 7.35 µM. 360,000 compounds, 0.4% hits. AID 588664; in the data active = inhibition above about 5%, passing the limit was not always enough
PAFAH1B2 inh = PAFAH1B2 (human) inhibition. recombinant PAFAH1B2, FP-rhodamine activity probe, fluorescence polarization. inhibition, % at 3.39 µM. 340,000 compounds, 1.2% hits;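 active = inhibition above the mean of all tested compounds plus 3 SD, cut at about 24% in these data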
pPAFAH inh = pPAFAH (human) enzyme inhibition | recombinant pPAFAH, FP-rhodamine probe fluorescence polarization | inhibition, % at 3.39 µM | 330,000 compounds, 1.5% hits | Q13093;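 active = inhibition above the mean inhibition across the screen plus 3 SD, cut at about 25% in these data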;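 also: inhibitors block binding of the rhodamine activity-based probe so polarization drops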
E coli Lon inh = inhibits E. coli Lon protease; 360,000 compounds, 0.42% hits; purified E. coli Lon protease, fluorescence polarization; inhibition, % at 7.94 µM; in the data active = inhibition above about 13%, passing the limit was not always enough
pPAFAH confirm = pPAFAH (human) inhibition, confirmed; shares compounds with pPAFAH inh; recombinant pPAFAH, FP-Rh probe fluorescence polarization; inhibition, % at 3.39 µM; 2,300 compounds, 72% hits; AID 463230;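 active = mean inhibition of the triplicate above the hit cutoff set for the earlier primary screen, cut at about 25% in these data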
Large screens that a line does not name were inactive (follow-up assays come after a bar, where shown). Hits are enriched below; roughly 3.1% of the tested compounds scored in any of these assays.

COc1ccc(C)cc1NC(=O)CN1C(=O)COc2ccc(S(=O)(=O)N3CCCCC3)cc21	none
COc1cc(OC)c2c(O)c3c(c(-c4c5c(c(O)c6c(OC)cc(OC)cc46)CO[C@@H](C)[C@H]5O)c2c1)[C@H](O)[C@H](C)OC3	pPAFAH inh 78.0 | pPAFAH confirm 67.6
CCCCCNC(=O)c1ccc2c(=O)[nH]c3c(C(=O)NCC4CCCO4)sc(=S)n3c2c1 (configuration not stated)	PAFAH1B3 inh 38.5, PAFAH2 FP inh 45.2, PAFAH1B2 inh 49.1, pPAFAH inh 62.4 | pPAFAH confirm 73.6
COc1ccc(CNC(=O)C(c2ccco2)N(C(=O)CNS(=O)(=O)c2ccccc2)c2ccccc2C)cc1 (configuration not stated)	pPAFAH inh 46.5 | pPAFAH confirm 51.5
c1ccc(C(c2ccccc2)c2nc(-c3cccnc3)no2)cc1	none
O=C(O)COc1ccccc1/C=N/Nc1ccc(S(=O)(=O)Nc2ccc(Cl)cc2)cc1[N+](=O)[O-]	PAFAH1B2 inh 47, pPAFAH inh 65 | pPAFAH confirm 68
OC(CNCC1CCCO1)Cn1c2ccc(Cl)cc2c2cc(Cl)ccc21 (configuration not stated)	pPAFAH inh 41.0 | pPAFAH confirm 33.6
Cc1ccc(CNC(=O)c2ccc3c(=O)[nH]c4c(C(=O)NCC5CCCO5)sc(=S)n4c3c2)cc1 (configuration not stated)	PAFAH1B3 inh 34.1, PAFAH2 FP inh 31.3, PAFAH1B2 inh 30.0, pPAFAH inh 38.0 | pPAFAH confirm 75.3
O=C(O)c1cc(O)c2c(c1)[C@H]([C@H]1c3cc(C(=O)O)cc(O)c3C(=O)c3c(O[C@@H]4O[C@H](CO)[C@@H](O)[C@H](O)[C@H]4O)cccc31)c1cccc(OC3O[C@H](CO)[C@@H](O)[C@H](O)[C@H]3O)c1C2=O (some centres not stated)	PAFAH1B3 inh 79.5, PAFAH2 FP inh 90.3, PAFAH1B2 inh 77.2, pPAFAH inh 93.8 | pPAFAH confirm 99.0
S=C(NCC1CCCO1)NC1CCCC1 (configuration not stated)	none
O=C(CN(Cc1ccccc1)S(=O)(=O)c1ccc(F)cc1)NCc1ccccn1	none
Cc1ccc(S(=O)(=O)/N=C2\C=C(Nc3ccc(O)cc3)C(=O)c3ccccc32)cc1	PAFAH1B3 inh 61, PAFAH2 FP inh 35, PAFAH1B2 inh 27, pPAFAH inh 38 | pPAFAH confirm 33
Oc1ccc(/C=N/Nc2cc(N3CCCC3)nc(N3CCCC3)n2)cc1O	pPAFAH inh 56 | pPAFAH confirm 28
CCc1ccc(C2CC(=O)N3CN(c4ccccc4)CSC3=C2C#N)cc1 (configuration not stated)	none
COc1cccc(C2/C(=C(\O)c3ccc4c(c3)OCCO4)C(=O)C(=O)N2CC2CCCO2)c1 (configuration not stated)	none (no result: pPAFAH inh)
CC(=O)Nc1ccc(S(=O)(=O)N(C)CC(=O)OCC(=O)N2CC(C)OC(C)C2)cc1 (configuration not stated)	none
CN(C)/C=C/C(=O)/C=C/c1ccc(Cl)cc1	pPAFAH inh 36.8 | pPAFAH confirm inactive
CCN(CC)c1ccc(/C=N/NC(=O)c2cccc(S(=O)(=O)Nc3ccccc3OC)c2)c(O)c1	pPAFAH inh 47.7 | pPAFAH confirm 65.2
CCCc1cc(=O)oc2cc(C)cc(OCC(=O)N[C@@H](CSCc3ccccc3)C(=O)O)c12	none
C=CCSC1=N/C(=C\C=C\c2ccco2)C(=O)S1	PAFAH2 FP inh 32.8, pPAFAH inh 60.7 | pPAFAH confirm inactive
Cc1cccnc1CNC(=O)C1(C)CCCN1CC(C)C (configuration not stated)	none (no result: PAFAH1B3 inh, PAFAH2 FP inh, PAFAH1B2 inh, pPAFAH inh)
Cc1c(C=Nc2ccc(S(=O)(=O)CCO)cc2)c(O)[nH]c(=O)c1C#N	none
Cc1ccn2c(=O)c(NC(=O)c3ccc4c(c3)OCO4)c(C)nc2c1	none (no result: PAFAH1B3 inh, PAFAH2 FP inh, PAFAH1B2 inh, pPAFAH inh)
COc1ccc2c(c1)cc(C(=O)N/N=C/c1c(O)c(C(=O)O)cc3ccccc13)n2C	PAFAH1B3 inh 29, PAFAH2 FP inh 39, pPAFAH inh 59 | pPAFAH confirm 84
CC(=O)c1ccccc1NC(=O)COC(=O)c1cc(C)oc1C	none
O=C(O)c1cccc(N/N=C/c2cc(Br)cc(Br)c2O)c1	PAFAH2 FP inh 37, pPAFAH inh 45 | pPAFAH confirm 44
Oc1c(Cl)cc(Cl)cc1/C=N/NC(=S)NC1CC2C=CC1C2 (configuration not stated)	PAFAH1B3 inh 25.9, PAFAH2 FP inh 68.4, pPAFAH inh 36.0 | pPAFAH confirm 34.0
COc1c(O)c(O)c2oc(-c3ccccc3)cc(=O)c2c1OC	none
